We go through 13 compounds from PubChem BioAssay (NCI).

Compounds without any hit were thinned out: in the full panel of roughly 83,000, 20% have a hit.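 Cells were grown in 96-well plates and exposed to the test compound at a single concentration for 48 hours; results are reported as percent growth, with values below 10 considered active.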 Values without a mark were called inactive. The source made the active and inactive calls.

Some test systems named below: SK-MEL-2 melanoma; EKVX NSCLC; SN12C renal; UO-31 renal; TK-10 renal; ACHN renal; A498 renal; CCRF-CEM leukemia; MOLT-4 leukemia; SR leukemia.
Common to all, as to assay: NCI-60 one-dose screen, 48 h (100 = growth as untreated, 0 = no growth, -100 = all killed)
Details in all cases: 10 µM unless noted

Consider `N#Cc1ccc(N2Cc3cc(Cl)ccc3OC3=C2C(=O)N(Cc2ccccc2)C3=O)cc1`, for which the growth is -38.7% (active) with SK-MEL-2 melanoma; 43.8% in the test on EKVX NSCLC; -39.5% (active) with SN12C renal; -90.5% (active) with UO-31 renal; -66.3% (active) in the test on TK-10 renal; -85.6% (active) in the test on ACHN renal. Besides, the growth in the test with A498 renal is 129%; in the test with CCRF-CEM leukemia, -9.47% (active); in the test on MOLT-4 leukemia, -24.7% (active); in the test on SR leukemia, -25.7% (active).

Consider `C=CCn1c(SCC(=O)Nc2ccc(C(=O)/C=C/c3cc(OC)c(OC)c(OC)c3)cc2)nnc1-c1ccc(Cl)cc1`, for which the growth is 26.3% with SK-MEL-2 melanoma; 21.6% with EKVX NSCLC; 27.9% with SN12C renal; 26.5% in the test with UO-31 renal; 35.9% with TK-10 renal; 37.4% with ACHN renal. The growth in the test on A498 renal was 15.6%; in the test with CCRF-CEM leukemia, 6.62% (active); with MOLT-4 leukemia, 7.87% (active); in the test with SR leukemia, 3.83% (active).

In the case of `N#CCNc1ccc(C(=O)O)cc1`, the growth was 108% in the test on SK-MEL-2 melanoma; 104% in the test on EKVX NSCLC; 103% in the test on SN12C renal; 101% with UO-31 renal; 97.4% in the test on TK-10 renal; 111% in the test on ACHN renal. Further, the growth with A498 renal was 106%; in the test on CCRF-CEM leukemia it was 99.3%; in the test with MOLT-4 leukemia it was 96.3%; with SR leukemia it was 99.2%.

On to `COc1ccc(C(=O)c2cc(F)c(F)c(OC)c2F)cc1OC(=O)CCl`, for which the growth in the test with SK-MEL-2 melanoma was 25.9%; in the test on EKVX NSCLC, 73.9%; in the test with SN12C renal, 39.4%; in the test on UO-31 renal, 71.8%; with TK-10 renal it was 88.2%; in the test on ACHN renal, 59.8%. For the same compound, the growth in the test on A498 renal was 94.5%; in the test with CCRF-CEM leukemia it was 32.8%; in the test with MOLT-4 leukemia it was 29.6%; in the test on SR leukemia it was 20.8%.

In the case of `C=CCn1c(SCC(=O)Nc2ccc(C(=O)/C=C/c3ccc(Cl)cc3)cc2)nnc1-c1cc(OC)c(OC)c(OC)c1`, the growth in the test with SK-MEL-2 melanoma is 103%; with EKVX NSCLC it was 92.3%; with SN12C renal, 79.7%; in the test with UO-31 renal it was 66.5%; in the test with TK-10 renal, 102%; in the test on ACHN renal, 106%. Further, the growth in the test with A498 renal is 82.5%; in the test on CCRF-CEM leukemia, 84.6%; with MOLT-4 leukemia it was 70.8%; with SR leukemia, 72.9%.

In the case of `COc1cc(C2CC(c3ccc(Nc4nc(NCCO)nc(NCCO)n4)cc3)=NN2c2cc(Cl)cc(Cl)c2)cc(OC)c1OC` (stereo not given), the growth in the test on SK-MEL-2 melanoma is 85%; with EKVX NSCLC it was 35.2%; in the test on SN12C renal, 13.1%; in the test with UO-31 renal, 49.4%; in the test with TK-10 renal, -25.7% (active); with ACHN renal, 67.3%. For the same compound, the growth is 96.8% in the test on A498 renal, 19.3% in the test on CCRF-CEM leukemia, 16.3% in the test on MOLT-4 leukemia and -9.38% (active) with SR leukemia.

Consider `NS(=O)(=O)c1ccc(C2C3=C(CCCC3=O)OC3=C2C(=O)c2ccccc2C3=O)cc1` (stereo not given), for which the growth in the test with SK-MEL-2 melanoma was -74% (active); with EKVX NSCLC it was -55.4% (active); with SN12C renal, -52.7% (active); in the test with UO-31 renal, -21.6% (active); with TK-10 renal, -92.6% (active); in the test with ACHN renal, -78.9% (active). The growth in the test with A498 renal was -68.9% (active); in the test on CCRF-CEM leukemia, -10.5% (active); in the test with MOLT-4 leukemia, -54.6% (active); in the test on SR leukemia, -19.9% (active).

For `COc1ccc(N(C)c2nc(Cl)nc3ccn(C)c23)cc1`, the growth is 19.3% in the test with SK-MEL-2 melanoma; 43.1% in the test with EKVX NSCLC; 23% with SN12C renal; 45% with UO-31 renal; 67.7% in the test with TK-10 renal; 21.9% in the test on ACHN renal. The growth with A498 renal was -9.23% (active); in the test on CCRF-CEM leukemia it was 8.02% (active); in the test on MOLT-4 leukemia, 9.94% (active); in the test with SR leukemia it was 11.3%.

In the case of `CCC1S/C(=N\N=C(/C)c2ccc[nH]2)N(c2ccccc2)C1=O` (stereo not given), the growth in the test on SK-MEL-2 melanoma is 124%; with EKVX NSCLC it was 116%; in the test on SN12C renal, 116%; in the test on UO-31 renal it was 43%; with TK-10 renal it was 83.5%; in the test on ACHN renal, 102%. For the same compound, the growth with A498 renal is 112%; in the test with CCRF-CEM leukemia, -86.5% (active); in the test on MOLT-4 leukemia, -50% (active); in the test on SR leukemia, 32.5%.

As for `CNCc1cccc2c1OCCOCCOCCN(CCN1CCOCC1)S(=O)(=O)c1ccc(cc1)-c1cnc(N)c(n1)C(=O)N2`, the growth in the test with SK-MEL-2 melanoma is 60.9%; in the test with EKVX NSCLC, 74.8%; with SN12C renal, 68.4%; in the test with UO-31 renal, 55.6%; in the test with TK-10 renal, 43.9%; with ACHN renal, 36.7%. Besides, the growth in the test with A498 renal is 44.4%; with CCRF-CEM leukemia, 18%; with MOLT-4 leukemia, -1.99% (active); in the test with SR leukemia it was 7.93% (active).

In the case of `CCSc1ccc(C2C(Br)C(=O)N2c2cc(OC)c(OC)c(OC)c2)cc1` (stereo not given), the growth is 63.7% in the test with SK-MEL-2 melanoma; 70.2% with EKVX NSCLC; 31.6% in the test on SN12C renal; 26.2% in the test on UO-31 renal; 76.6% in the test with TK-10 renal; 32.6% with ACHN renal. Moreover, the growth in the test with A498 renal is -14.3% (active); with CCRF-CEM leukemia, 12.3%; with MOLT-4 leukemia, 20%; with SR leukemia, 16.3%.

With `CCOC(=O)C1=C(C)n2nc(CC#N)c(C#N)c2NC1c1ccc(Cl)cc1` (stereo not given), the growth with SK-MEL-2 melanoma was 105%; in the test on EKVX NSCLC, 89%; in the test with SN12C renal, 96.6%; in the test with UO-31 renal, 73.3%; in the test with TK-10 renal, 123%; in the test on ACHN renal, 90.8%. For the same compound, the growth in the test with A498 renal was 98.6%; in the test with CCRF-CEM leukemia, 96.4%; with MOLT-4 leukemia, 104%; in the test with SR leukemia it was 101%.

Regarding `O=C(Nc1cc(Nc2ncccc2-c2ncnc3nc[nH]c23)ccc1F)c1cc(C(F)(F)F)cc(C(F)(F)F)c1`, the growth in the test with SK-MEL-2 melanoma is -40% (active); in the test with EKVX NSCLC, 20.4%; with SN12C renal, 16.5%; in the test with UO-31 renal, -37.4% (active); in the test with TK-10 renal, -16.9% (active); with ACHN renal, -7.8% (active). For the same compound, the growth in the test on A498 renal is -19.1% (active); in the test on CCRF-CEM leukemia it was 2.41% (active); in the test with MOLT-4 leukemia, -33.6% (active); in the test on SR leukemia, -21.1% (active).
